Test in all cases: NCI-60 one-dose screen, 48 h (100 = growth as untreated, 0 = no growth, -100 = all killed)
Details in all cases: 10 µM unless noted

The subject of assay [1] is T-47D breast.
The subject of assay [2] is BT-549 breast.
For assay [3], the system named is MDA-MB-435 melanoma.
The subject of assay [4] is SW-620 colon.
The subject of assay [5] is MCF7 breast.
The subject of assay [6] is HCT-116 colon.
Assay [7] deals with HCC-2998 colon.
For assay [8], the system named is KM12 colon.

This is part of a sample that, as a whole, favours compounds with a hit. Of some 83,000 tested, about 20% had one in any assay.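 Single-concentration screen, 48 h exposure, 96-well plates. Endpoint: percent growth. Below 10 = active.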 Values without a mark were called inactive. Calls of active or inactive are those of the source.

As to `O=c1ccccc(-c2ccc(-c3ccco3)cc2)c1O`, the growth in assay [1] is 28.7%; in assay [2] it was 28.1%; in assay [3] it was 26.3%; in assay [4], 27.8%; in assay [5], 15.3%; in assay [6], 21.8%. The values for the growth in assay [7] and in assay [8] were 41.1% and 23%, respectively.
Consider `Cn1c(=O)[nH]c(=O)c2nc(CCC(=O)NCCC(=O)O)c(=O)[nH]c21`, for which the growth in assay [1] is 98.8%; in assay [2], 105%; in assay [3], 101%; in assay [4], 101%; in assay [5], 103%; in assay [6] it was 109%. In addition, the growth was 98.3% in assay [7] and 102% in assay [8].
For `COc1cc2nc(N3CCCC3)nc(Nc3ccccc3)c2cc1OC`, the growth in assay [1] is -49.1% (active); in assay [2], -70.9% (active); in assay [3] it was -61.4% (active); in assay [4] it was -20.4% (active); in assay [5] it was -71.6% (active); in assay [6], -79.4% (active). Besides, the growth is -51.2% (active) in assay [7] and 33% in assay [8].
As for `Cc1ccc2c(C(C[N+](=O)[O-])c3ccccc3F)c(-c3ccccc3)[nH]c2c1` (stereo not given), the growth in assay [1] was 29.3%; in assay [2], 50%; in assay [3], -30.3% (active); in assay [4], 19.7%; in assay [5], 24.4%; in assay [6] it was 25.9%. Moreover, the growth in assay [7] was 73.9%; in assay [8], 23.3%.
Take `COc1cc(-c2nc3cc(Cl)c(Cl)cc3[nH]2)ccc1OCC(=O)N=Nc1c(O)[nH]c2ccccc12`: the growth in assay [1] is -63.4% (active); in assay [2], -90.3% (active); in assay [3] it was -94.9% (active); in assay [4], -46.9% (active); in assay [5], -76.1% (active); in assay [6] it was -75.6% (active). Besides, the growth in assay [7] was -91.1% (active); in assay [8] it was -81.5% (active).
Turning to `COc1cccc(/C=N/NC(=O)c2ccccc2Nc2ccnc(C(F)(F)F)c2)c1O`, the growth in assay [1] is 17.6%; in assay [2] it was 25.8%; in assay [3], 31.9%; in assay [4], 31.9%; in assay [5], 3.13% (active); in assay [6], 12.8%. Besides, the growth in assay [7] is 51.2%; in assay [8] it was 38.8%.
Turning to `C#CCOc1ccc2ncnc(N3CCC(NC(=O)CCl)CC3)c2c1`, the growth in assay [1] was 71% [8.25 µM]; in assay [2] it was 64.2% [8.25 µM]; in assay [3] it was 68.1% [8.25 µM]; in assay [4], 55.8% [8.25 µM]; in assay [5], 51.9% [8.25 µM]; in assay [6] it was 56.5% [8.25 µM]. The growth is 107% [8.25 µM] in assay [7] and 96.5% [8.25 µM] in assay [8].
For the molecule `NC(=O)c1cc(Br)ccc1NC(=O)/C=C/c1ccccc1`, the growth is 36.4% in assay [1]; 90.1% in assay [2]; -7.27% (active) in assay [3]; 29.1% in assay [4]; 19.9% in assay [5]; 38% in assay [6]. Moreover, the growth in assay [7] was 64.4%; in assay [8] it was 20.7%.
Turning to `CCCCC/C(C=C(C#N)C#N)=C/c1ccccc1`, the growth is 76.1% in assay [1]; 69.3% in assay [2]; 27% in assay [3]; 59.2% in assay [4]; 38.5% in assay [5]; 27.7% in assay [6]. Besides, the results for the growth in assay [7] and in assay [8] were 88.3% and 72.6%, respectively.
For the molecule `CC(=O)NCC1c2c(n(C)c3c(Cl)c(Cl)ccc23)C(=O)NC1(C)C` (stereo not given), the growth in assay [1] was 98.5%; in assay [2] it was 102%; in assay [3], 96.4%; in assay [4] it was 113%; in assay [5] it was 92.1%; in assay [6] it was 94.8%. For the same molecule, the growth was 93% in assay [7] and 118% in assay [8].
`CN1CCN(c2nc(NCCCNc3ccnc4cc(Cl)ccc34)c3ccccc3n2)CC1`: the growth is 40.7% in assay [1]; 74.5% in assay [2]; -22.4% (active) in assay [3]; 15.7% in assay [4]; 29.9% in assay [5]; 37.3% in assay [6]. In addition, the values for the growth in assay [7] and in assay [8] were 37.2% and 41.9%, respectively.
Turning to `Cc1cn2c(/C=C3/C(=O)Nc4c3ccc3ccccc43)c(C(F)(F)F)nc2s1`, the growth in assay [1] was 28.1%; in assay [2], 37.2%; in assay [3], -47.2% (active); in assay [4] it was 18.2%; in assay [5], 15.4%; in assay [6], 30.6%. Further, the growth in assay [7] was 46.6%; in assay [8], 15.3%.
Regarding `O=[N+]([O-])c1ccc(Nc2nc(NCCN3CCOCC3)ncc2[N+](=O)[O-])cc1`, the growth is 100% in assay [1]; 89% in assay [2]; 97.8% in assay [3]; 89.1% in assay [4]; 79.8% in assay [5]; 88.1% in assay [6]. The results for the growth in assay [7] and in assay [8] were 93.4% and 99%, respectively.
On to `Cc1cc2nc3[nH]c4ccccc4c3nc2cc1C`, for which the growth in assay [1] was 58.9%; in assay [2], 92.4%; in assay [3], 120%; in assay [4], 73.3%; in assay [5], 48.2%; in assay [6], 46.1%. In addition, the growth in assay [7] is 98.4%; in assay [8], 77.9%.
For the molecule `O=C1/C(=C/N2N=C(c3ccc4ccccc4c3)CC2c2ccccc2O)SC(=S)N1c1cccnc1` (stereo not given), the growth in assay [1] was 44.5%; in assay [2], 6.36% (active); in assay [3], -48.7% (active); in assay [4] it was 24%; in assay [5] it was 17.3%; in assay [6], 10.9%. In addition, the growth is 28.5% in assay [7] and 18.2% in assay [8].

These data come from PubChem BioAssay (NCI).
